High-throughput results as filed in PubChem BioAssay.
Compounds with a hit are over-represented: about 2.4% of the library has one in this group of screens.
Pf gametocyte: P. falciparum stage V gametocyte viability inhibition. P. falciparum stage V gametocytes, ATP luminescence, 24 h. inhibition, % at 10.9 µM. 150,000 tested, 0.065% active;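 active = inhibition above the mean plus 3 SD of compounds within the control limits, set per campaign, cut at about 38% in these data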
Arbovirus inh: blocks arbovirus infection; AID 1251; inhibition, % at 10 µM; 200,000 tested, 0.37% active; arbovirus infection cell-based antiviral screen; in the data active = inhibition above about 30%
MEKK2 WT-MEK5: raises or lowers MEK5 binding to wildtype human MEKK2 PB1 domain; bead flow cytometry, Alexa488-MEK5 binding to MEKK2 WT; actives lie on both sides; binding response (% of control), % at 10 µM; 290,000 tested, 1.1% active; AID 1531; in the data active = binding response below about 67% or above about 130%
MEKK2mut PB1 HTS: signal of MEK5 binding to mutant human MEKK2 PB1 domain; bead flow cytometry, Alexa488-MEK5 binding to MEKK2 mutant; percent response, % at 10 µM; 290,000 tested, 0.35% active; in the data active = percent response above about 24%, passing the limit was not always enough
MEKK3 PB1 HTS: raises or lowers MEK5 binding to the human MEKK3 PB1 domain; Q99759; bead-based flow cytometry, Alexa488-MEK5 binding to MEKK3; actives lie on both sides; 0 = blocked by unlabeled MEK5, 100 = vehicle; binding response (% of control), % at 10 µM; 290,000 tested, 1.4% active; AID 1529;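 active = binding response more than 3 SD above or below the average of its plate-row segment, actives on both sides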;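 note: Alexa488 bead fluorescence after subtracting the streptavidin-only scavenger bead signal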
MEKK2wt confirm: raises or lowers MEK5 binding to wildtype human MEKK2, retest | shares compounds with MEKK3 PB1 HTS | bead flow cytometry, Alexa488-MEK5 binding to MEKK2 WT; actives lie on both sides | binding response (% of control), % at 10 µM | 5,900 tested, 2.4% active | AID 1892; in the data active = binding response below about 16% or above about 210%; inactive = in between
MEKK2mut-MEK5: signal of MEK5 binding to mutant human MEKK2, retest. shares compounds with MEKK3 PB1 HTS. bead flow cytometry, Alexa488-MEK5 binding to MEKK2 mutant. percent response, % at 10 µM. 5,900 tested, 2% active; in the data active = percent response mostly above about 71%, no sharp cut-off; inactive = mostly below about 38%;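 note: higher means compound restores mutant binding toward wildtype level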
MEKK3 confirm: confirmation of inhibitors of MEK5 binding to human MEKK3; 5,900 tested, 1.8% active; binding response (% of control), % at 10 µM; bead flow cytometry, Alexa488-MEK5 binding to MEKK3; hits give low values; shares compounds with MEKK3 PB1 HTS; AID 1894;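 active = binding response below 72% of control, or above a set upper limit, though filed actives all read lower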;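 note: lower values mean stronger disruption of MEK5 binding to MEKK3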
A number is an active result; - = inactive; . = no result shown; [ ] = remark or other dose.

SMILES | Pf gametocyte | Arbovirus inh | MEKK2 WT-MEK5 | MEKK2mut PB1 HTS | MEKK3 PB1 HTS | MEKK2wt confirm | MEKK2mut-MEK5 | MEKK3 confirm
CN(C)CCCNC(=O)c1ccc(-c2nc(-c3ccc(Cl)cc3)cs2)cc1 | - | - | 252 | - | - | - | - | -
CCOc1ccc(C2/C(=C(\O)c3ccc4c(c3)OCCO4)C(=O)C(=O)N2Cc2cccnc2)cc1OCC (centres undefined) | . | . | - | - | - | . | . | .
CC1CCCN(C(=O)CN2C(=O)c3ccccc3C2=O)C1 (centres undefined) | - | - | 13.0[inhibitor] | - | 29.0[inhibitor] | - | - | -
COC(=O)C1=C(C)N(Cc2ccccc2)C(=NCc2ccccc2)N[C@H]1c1ccccc1 | - | . | . | . | . | . | . | .
c1coc(CNc2nc(N3CCCCC3)nc3ccccc23)c1 | . | - | - | - | - | . | . | .
COC(=O)c1cc(=O)n2c(sc3ccccc32)c1C#N | - | . | - | - | - | . | . | .
CN(C)CCCN(C(=O)COc1ccccc1)c1nc2cc3c(cc2s1)OCO3 | . | . | - | - | - | . | . | .
CC(C)N=c1c([N+](=O)[O-])nn(C)n1O | - | - | - | - | - | . | . | .
COc1ccc(OCCC(=O)N2CCN(C)CC2)cc1 | - | . | - | 25 | - | - | - | -
COc1ccc2cc(C(=O)C3CCCN(C(=O)Cc4c(C)noc4C)C3)ccc2c1 (centres undefined) | . | - | - | - | - | . | . | .
COc1cccc(NC(=S)N2CCN(c3ccc([N+](=O)[O-])cc3)CC2)c1 | . | - | 60[inhibitor] | - | 60[inhibitor] | - | - | -
COCCCNC(=O)CN(Cc1ccccc1)S(=O)(=O)c1ccccc1 | - | . | - | 27 | - | - | - | -
Cc1ccc(C(=O)/C=C/c2c[nH]c3ccccc23)cc1 | . | - | - | - | - | . | . | .
Cc1cccc(N(C(=O)c2snc(C(N)=O)c2N)C(C)C(=O)NCC2CCCO2)c1 (centres undefined) | - | - | - | - | 130 | - | - | 70
CCc1c(C)nc2nc(SCc3ccccc3)[nH]n2c1=O | . | . | - | - | - | . | . | .
O=C(CNC1C(=O)Nc2ccccc21)Sc1ccccc1 (centres undefined) | . | - | 3.0[inhibitor] | - | 2.0[inhibitor] | - | - | -
CCOC(=O)N1CCN(C(=O)CSc2ccc3nnc(CCNC(=O)c4ccccc4)n3n2)CC1 | - | - | - | - | - | . | . | .
CCOc1ccc(OCC)c(S(=O)(=O)n2ccnc2C)c1 | . | . | - | 25.0 | - | - | - | -
C=CCn1c(SCC(=O)NC2CC2)nnc1C1CC1 | . | . | - | - | - | . | . | .
O=C(O)c1ccc(NC(=O)c2ccccc2NC(=O)c2ccccc2Cl)cc1 | . | . | - | - | - | . | . | .
COC(=S)N/C(=N\S(=O)(=O)c1ccc(Cl)cc1)c1ccccc1 | . | . | - | - | - | . | . | .
CCN(CC)CC(O)Cn1c(C)c(-c2ccccc2)c2cc([N+](=O)[O-])ccc21 (centres undefined) | . | . | 174 | 30 | - | - | - | -
CCOC(=O)NC(=O)CSc1nnnn1-c1ccc(C)cc1 | . | - | 2.0[inhibitor] | - | 2.0[inhibitor] | - | - | -
CC(C)(C)NS(=O)(=O)c1ccc(/C=C/C(=O)O)cc1 | - | - | - | - | - | . | . | .
